Reference: PubChem BioAssay (NCATS)
“And” between values parts separate entries of the source, which are not always exact repeats. Equal entries are not always repeated. Inconclusive results are not listed. The source made the active and inactive calls. Unless noted, calls come from the whole dose curve; as a rule, active = well fitted curve in the direction sought with a large enough effect; inconclusive = small, poorly fitted or top-dose-only effect, or another doubt; inactive = no such curve, though single readings can be large; an effect the other way counts as inactive or inconclusive.

What was measured:
[1] = P-glycoprotein substrates identified in KB-8-5-11 adenocarcinoma cell line, qHTS therapeutic library screen (AID 1346987); note: nearly all actives have a fitted effect of over 65% in size; note: potency is the fitted concentration of half-maximal effect
How it was run: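 Compounds are pinned in dose-response onto KB-8-5-11 cells (500 cells/well, colchicine-free medium) and left 72 h at 37 degree C. CellTiter-Glo luminescence then yields AC50 values.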

[2] = NS1 protein of Zika virus - qHTS assay to identify small molecule inhibitors in human HEK 293 cells (AID 1347053); note: nearly all actives have a fitted effect of over 55% in size; note: potency is the fitted concentration of half-maximal effect
How it was run: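 Read-out is a two-antibody TR-FRET for ZIKV NS1, normalized between uninfected cells and infected cells. Compound added 1 h before MR766 infection at MOI 0.5; human HEK 293 cells incubated 24 h, 37 C.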

[3] = qHTS of pediatric cancer cell lines to identify multiple opportunities for drug repurposing: Primary screen for TC32 cells (AID 1347089); note: nearly all actives have a fitted effect of over 60% in size; note: potency is the fitted concentration of half-maximal effect
How it was run: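 Luminescent CellTiter-Glo read-out of metabolically active TC32 cells after 48 h compound exposure. Primary: MIPE 11-point, 0.78 nM–46 µM; NPC 8-point, 0.59 nM–46 µM. Confirmatory: 11-point dilutions.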

[4] = qHTS of pediatric cancer cell lines to identify multiple opportunities for drug repurposing: Primary screen for DAOY cells (AID 1347090); note: nearly all actives have a fitted effect of over 55% in size; note: potency is the fitted concentration of half-maximal effect
How it was run: (§1)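 Eight- or eleven-point concentration series, 48 h treatment at 37 degrees C in growth media; readout CellTiter-Glo luminescence. Potency and efficacy were taken from the concentration-response curves.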

[5] = qHTS of pediatric cancer cell lines to identify multiple opportunities for drug repurposing: Primary screen for SJ-GBM2 cells (AID 1347091); note: potency is the fitted concentration of half-maximal effect
How it was run: as §1

[6] = qHTS of pediatric cancer cell lines to identify multiple opportunities for drug repurposing: Primary screen for A673 cells (AID 1347092); note: nearly all actives have a fitted effect of over 45% in size; note: potency is the fitted concentration of half-maximal effect
How it was run: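 A673 cells (500-1,000 cells/well in growth media) were pre-incubated 5 h at 37 degrees C, then exposed to compounds for 48 h. Viability was read as CellTiter-Glo luminescence; concentration-response curves came directly from the primary screen.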

[7] = qHTS of pediatric cancer cell lines to identify multiple opportunities for drug repurposing: Primary screen for SK-N-MC cells (AID 1347093); note: potency is the fitted concentration of half-maximal effect
How it was run: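 Metabolically active cells were quantified by ATP-dependent luminescence (CellTiter-Glo, 15 min at room temperature) following 48 h treatment. Cells had been plated at 500-1,000 per well and settled for 5 h beforehand.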

[8] = qHTS of pediatric cancer cell lines to identify multiple opportunities for drug repurposing: Primary screen for BT-37 cells (AID 1347094); note: potency is the fitted concentration of half-maximal effect
How it was run: (§2)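 Quantitative HTS format: each compound titrated (MIPE 11 points from 0.78 nM, NPC 8 points from 0.59 nM) onto cells plated 5 hours earlier. After 48 h at 37 degrees C, CellTiter-Glo luminescence was recorded.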

[9] = qHTS of pediatric cancer cell lines to identify multiple opportunities for drug repurposing: Primary screen for NB-EBc1 cells (AID 1347095); note: potency is the fitted concentration of half-maximal effect
How it was run: as §2

[10] = qHTS of pediatric cancer cell lines to identify multiple opportunities for drug repurposing: Primary screen for U-2 OS cells (AID 1347096); note: nearly all actives have a fitted effect of over 50% in size; note: potency is the fitted concentration of half-maximal effect
How it was run: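 Cells (500-1,000/well) in growth media were settled 5 h at 37 degrees C, then given compounds for 48 h. Viability was read as CellTiter-Glo luminescence. Primary runs used MIPE at 11 points (0.78 nM-46 µM) and NPC at 8 points (0.59 nM-46 µM); follow-ups used 11 points.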

[11] = qHTS of pediatric cancer cell lines to identify multiple opportunities for drug repurposing: Primary screen for Saos-2 cells (AID 1347097); note: nearly all actives have a fitted effect of over 40% in size; note: potency is the fitted concentration of half-maximal effect
How it was run: as §2

[12] = P-glycoprotein substrates identified in KB-3-1 adenocarcinoma cell line, qHTS therapeutic library screen (AID 1346986);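 note: potency is the fitted concentration of half-maximal effect; potency is for cytotoxicity meaning loss of cell viability; nearly all actives have a fitted effect of over 60% in size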
How it was run: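 72 h cell-killing screen, 500 cells/well, CellTiter-Glo luminescence. Paired lines KB-3-1/KB-8-5-11; P-gp dependence checked by tariquidar co-treatment and HEK-293 MDR-19 versus empty-vector cells.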

[13] = Natriuretic polypeptide receptor (hNpr1) antagonism - Pilot counterscreen GloSensor control cell line (AID 1347045; calls by dose curve; note: series mostly up to about 38 µM)
How it was run: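 Control counterscreen: luciferase cGMP-biosensor HEK293 cells (no Npr1) received compound for 30 min at room temperature after GloSensor substrate loading. Luminescence was measured before and 20 min after soluble guanylyl cyclase activation by 50 uM nitroprusside.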

[14] = molecular target: Atrial natriuretic peptide receptor 1 (Homo sapiens) (UniProt P16066); assay: Natriuretic polypeptide receptor (hNpr1) antagonism - Pilot screen (AID 1347049; calls by dose curve;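 note: HEK293 cells with hNpr1 and GloSensor cGMP luciferase stimulated by 0.1 nM hNppA; agonist-evoked cGMP luminescence read 20 min after hNppA addition; series mostly up to about 58 µM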)
How it was run: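 Cells expressing receptor plus cGMP biosensor are seeded and incubated overnight at 37C, then loaded with GloSensor reagent (2% final) at room temperature for 2 h. Library compounds go on for 30 min. A pre-read precedes agonist (hNppA, 0.1 nM final) and a 20-min readout.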

[15] = molecular target: Atrial natriuretic peptide receptor 2 (Homo sapiens) (UniProt P20594); assay: Natriuretic polypeptide receptor (hNpr2) antagonism - Pilot subtype selectivity assay (AID 1347050; calls by dose curve)
How it was run: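 Read-out: GloSensor luminescence (CCD imager), baseline vs post-stimulation. HEK293 cells expressing hNpr2; compounds pre-incubated 30-50 min at ambient temperature; hNppC 1 nM final, 20 min.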

[16] = molecular target: Parathyroid hormone/parathyroid hormone-related peptide receptor (Homo sapiens) (UniProt Q03431); assay: qHTS for PTHR1 Agonists: Optimization Screen against the NCGC LOPAC library (AID 1347079);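 note: GloSensor cAMP luminescence in HEK-293 GP2 cells expressing human PTHR1 with IBMX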
How it was run: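 HEK-293 GP2 cells, PTHR1 + GloSensor cAMP; 3000 cells/well, o/n. Luciferin + IBMX 0.5mM each (stock), 1 hr 37C. Cpd titration, 1 hr 37C. Lum after 15 min RT. Ctrl M-PTH(1-15) top 10uM.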

[17] = qHTS of pediatric cancer cell lines to identify multiple opportunities for drug repurposing: Primary screen for SK-N-SH cells (AID 1347098); note: nearly all actives have a fitted effect of over 65% in size; note: potency is the fitted concentration of half-maximal effect
How it was run: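 Cells (500-1,000/well) rested 5 h, then received compounds for 48 h; metabolically active cells were measured by CellTiter-Glo luminescence. Final concentrations spanned up to 46 µM (MIPE, 11-point) or 0.59 nM-46 µM (NPC, 8-point) in primary screens, 11-point in follow-ups.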

Measured: Potency

Sequence of Parathyroid hormone/parathyroid hormone-related peptide receptor (Homo sapiens) (Q03431 whole entry, looked up): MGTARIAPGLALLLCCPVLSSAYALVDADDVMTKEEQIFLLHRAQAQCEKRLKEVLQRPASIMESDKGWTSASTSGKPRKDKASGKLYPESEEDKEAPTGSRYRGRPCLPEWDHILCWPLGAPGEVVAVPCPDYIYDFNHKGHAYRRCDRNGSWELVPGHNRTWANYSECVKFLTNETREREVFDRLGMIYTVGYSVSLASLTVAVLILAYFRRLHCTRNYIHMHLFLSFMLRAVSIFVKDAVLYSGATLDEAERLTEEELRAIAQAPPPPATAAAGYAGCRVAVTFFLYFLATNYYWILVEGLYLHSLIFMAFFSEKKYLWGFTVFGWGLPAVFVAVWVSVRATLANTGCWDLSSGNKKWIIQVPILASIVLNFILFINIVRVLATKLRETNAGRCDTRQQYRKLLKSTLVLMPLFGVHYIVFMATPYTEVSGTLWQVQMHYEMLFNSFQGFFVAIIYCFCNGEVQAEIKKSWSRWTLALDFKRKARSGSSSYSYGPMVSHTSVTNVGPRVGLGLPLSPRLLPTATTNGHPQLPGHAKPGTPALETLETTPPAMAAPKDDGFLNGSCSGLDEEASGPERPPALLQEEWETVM
Sequence of Atrial natriuretic peptide receptor 2 (Homo sapiens) (P20594 whole entry, looked up): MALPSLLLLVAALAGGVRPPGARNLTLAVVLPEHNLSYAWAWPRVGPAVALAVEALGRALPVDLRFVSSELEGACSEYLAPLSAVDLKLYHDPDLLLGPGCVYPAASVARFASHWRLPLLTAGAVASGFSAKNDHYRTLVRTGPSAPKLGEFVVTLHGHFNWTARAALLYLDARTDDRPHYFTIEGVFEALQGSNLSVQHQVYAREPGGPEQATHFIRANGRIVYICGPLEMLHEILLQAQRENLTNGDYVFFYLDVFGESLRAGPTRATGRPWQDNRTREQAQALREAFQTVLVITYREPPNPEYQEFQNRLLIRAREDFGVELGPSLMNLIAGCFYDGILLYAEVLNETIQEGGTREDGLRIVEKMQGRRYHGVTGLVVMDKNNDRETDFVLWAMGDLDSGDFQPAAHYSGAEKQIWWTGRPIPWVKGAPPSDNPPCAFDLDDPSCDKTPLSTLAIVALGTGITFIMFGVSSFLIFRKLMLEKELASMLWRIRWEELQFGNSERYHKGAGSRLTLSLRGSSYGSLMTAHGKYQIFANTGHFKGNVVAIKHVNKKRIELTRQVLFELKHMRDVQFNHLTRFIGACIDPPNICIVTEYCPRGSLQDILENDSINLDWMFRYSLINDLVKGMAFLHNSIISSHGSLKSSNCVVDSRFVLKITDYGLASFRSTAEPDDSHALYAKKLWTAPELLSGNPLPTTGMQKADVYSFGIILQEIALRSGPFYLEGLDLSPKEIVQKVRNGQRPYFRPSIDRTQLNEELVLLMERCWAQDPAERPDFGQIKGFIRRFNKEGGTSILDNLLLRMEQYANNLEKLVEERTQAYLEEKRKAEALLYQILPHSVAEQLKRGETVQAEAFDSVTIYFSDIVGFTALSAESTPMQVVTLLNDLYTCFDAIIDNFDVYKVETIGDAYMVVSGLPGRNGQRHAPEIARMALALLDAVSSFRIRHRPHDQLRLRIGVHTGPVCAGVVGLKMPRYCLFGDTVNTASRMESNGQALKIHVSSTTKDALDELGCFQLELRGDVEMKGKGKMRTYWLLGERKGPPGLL
Sequence of Atrial natriuretic peptide receptor 1 (Homo sapiens) (P16066 whole entry, looked up): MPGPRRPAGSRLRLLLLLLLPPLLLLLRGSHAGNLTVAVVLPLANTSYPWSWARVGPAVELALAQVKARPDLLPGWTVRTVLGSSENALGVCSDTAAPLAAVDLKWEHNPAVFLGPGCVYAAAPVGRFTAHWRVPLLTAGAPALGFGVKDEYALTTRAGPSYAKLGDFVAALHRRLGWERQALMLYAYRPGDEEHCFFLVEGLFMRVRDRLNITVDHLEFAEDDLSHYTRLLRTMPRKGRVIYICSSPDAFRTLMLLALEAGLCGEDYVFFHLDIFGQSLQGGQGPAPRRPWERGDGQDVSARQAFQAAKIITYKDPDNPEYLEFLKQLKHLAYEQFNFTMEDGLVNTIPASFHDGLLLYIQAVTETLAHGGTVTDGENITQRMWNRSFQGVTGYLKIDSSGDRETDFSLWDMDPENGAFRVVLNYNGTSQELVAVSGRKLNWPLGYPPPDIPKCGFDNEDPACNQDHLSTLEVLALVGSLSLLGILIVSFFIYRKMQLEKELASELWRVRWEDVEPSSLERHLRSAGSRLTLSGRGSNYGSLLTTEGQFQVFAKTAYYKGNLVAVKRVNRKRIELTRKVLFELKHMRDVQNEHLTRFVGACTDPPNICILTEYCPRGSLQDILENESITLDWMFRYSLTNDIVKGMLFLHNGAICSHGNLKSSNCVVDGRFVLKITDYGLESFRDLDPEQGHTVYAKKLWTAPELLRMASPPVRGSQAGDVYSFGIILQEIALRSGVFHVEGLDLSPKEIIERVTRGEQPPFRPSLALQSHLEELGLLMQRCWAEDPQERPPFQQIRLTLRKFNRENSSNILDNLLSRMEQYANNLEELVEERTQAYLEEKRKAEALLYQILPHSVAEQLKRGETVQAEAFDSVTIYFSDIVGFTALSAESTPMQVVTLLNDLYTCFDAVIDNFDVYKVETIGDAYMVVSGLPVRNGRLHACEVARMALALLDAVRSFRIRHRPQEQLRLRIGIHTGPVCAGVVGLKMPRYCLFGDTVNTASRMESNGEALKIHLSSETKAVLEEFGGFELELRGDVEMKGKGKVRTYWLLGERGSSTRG

Nc1ccc(-c2ccc3ncc4ccc(=O)n(-c5cccc(C(F)(F)F)c5)c4c3c2)cn1
active: [1] 1 nM and 36.6 nM | [2] 41.8 nM | [3] 10.4 nM | [4] 7.4 nM | [5] 0.003 µM | [6] 3 nM | [7] 0.1 nM | [8] 10.9 nM | [9] 0.0118 µM | [10] 1.48 µM | [11] 0.148 µM

CC1(COc2ccc3c(c2)ncn3-c2ccc3cccc(N4CCC(N)CC4)c3n2)COC1
active: [12] 10.3 µM | [5] 5.26 µM | [7] 1 nM | [8] 1 nM | [10] 29.6 µM | [11] 16.6 µM

COc1ccc(-c2oc3c(CC=C(C)C)c(O)cc(O)c3c(=O)c2O)cc1
inactive: [1] | [2] | [3] | [10]
active: [4] 23500 nM | [5] 18.7 µM | [6] 18700 nM | [7] 9350 nM | [9] 18.7 µM | [11] 23.5 µM

C[C@H]1O[C@@H](n2cc(F)c(=O)[nH]c2=O)[C@H](O)[C@H]1O
active: [1] 18.7 µM | [9] 4.69 µM
inactive: [13] | [14] | [15] | [16] | [4] | [5] | [10] | [11]

NCC1CCC(C(=O)O)CC1 (stereo not drawn)
not listed: [11] | [12] | [13] | [14] | [15] | [16]
inactive: all other assays above

CC(NCCc1ccc(O)cc1)C(O)c1ccc(O)cc1 (stereo not drawn)
not listed: [7] | [12] | [13] | [14] | [15] | [16] | [17]
inactive: all other assays above

CCOC(=O)N1c2ccc(C(F)(F)F)cc2[C@@H](N(Cc2cc(C(F)(F)F)cc(C(F)(F)F)c2)C(=O)OC)C[C@H]1CC
inactive: [1] | [2] | [3] | [4] | [5] | [6] | [9] | [10]

CC(C)(CO)[C@@H](O)C(=O)NCCC(=O)O
not listed: [6] | [12] | [13] | [14] | [15] | [16]
inactive: all other assays above

CC(C)(F)C[C@H](N[C@@H](c1ccc(-c2ccc(S(C)(=O)=O)cc2)cc1)C(F)(F)F)C(=O)NC1(C#N)CC1
inactive: [1] | [2] | [3] | [4] | [6] | [7] | [10] | [11] | [17]
active: [5] 14.8 µM

O=C(O)C1=CC(O)C(O)[C@H](O)C1 (stereo partly drawn)
not listed: [6] | [12] | [13] | [14] | [15] | [16]
inactive: all other assays above

CNC(=O)[C@H](CC1=CN=C2C=CCC=C12)NC(=O)[C@@H](CC(=O)NO)CC(C)C
active: [4] 29.6 nM | [6] 46.9 nM | [7] 5.9 nM | [8] 685 nM | [17] 1.21 µM
inactive: [1] | [2] | [3] | [5] | [10]

Cc1nc(C(=O)NCC(=O)O)c(O)c2ccc(Oc3ccccc3)cc12
inactive: [1] | [2] | [3] | [4] | [5] | [6] | [8] | [10] | [17]

C=CC[N+]1([C@H]2C[C@H]3[C@@H]4CC[C@H]5C[C@H](O)[C@@H](N6CCOCC6)C[C@]5(C)[C@@H]4CC[C@]3(C)[C@H]2OC(C)=O)CCCC1
not listed: [6] | [12] | [13] | [14] | [15] | [16]
inactive: all other assays above
